{"source": "ChEMBL document CHEMBL1961873", "about": "“Compounds: GSK PKIS; Assays: Nanosyn kinase panel” (2012)", "data": [{"target": "T1, cGMP-dependent protein kinase 1 (Homo sapiens) (UniProt Q13976)", "T1 sequence (whole entry)": "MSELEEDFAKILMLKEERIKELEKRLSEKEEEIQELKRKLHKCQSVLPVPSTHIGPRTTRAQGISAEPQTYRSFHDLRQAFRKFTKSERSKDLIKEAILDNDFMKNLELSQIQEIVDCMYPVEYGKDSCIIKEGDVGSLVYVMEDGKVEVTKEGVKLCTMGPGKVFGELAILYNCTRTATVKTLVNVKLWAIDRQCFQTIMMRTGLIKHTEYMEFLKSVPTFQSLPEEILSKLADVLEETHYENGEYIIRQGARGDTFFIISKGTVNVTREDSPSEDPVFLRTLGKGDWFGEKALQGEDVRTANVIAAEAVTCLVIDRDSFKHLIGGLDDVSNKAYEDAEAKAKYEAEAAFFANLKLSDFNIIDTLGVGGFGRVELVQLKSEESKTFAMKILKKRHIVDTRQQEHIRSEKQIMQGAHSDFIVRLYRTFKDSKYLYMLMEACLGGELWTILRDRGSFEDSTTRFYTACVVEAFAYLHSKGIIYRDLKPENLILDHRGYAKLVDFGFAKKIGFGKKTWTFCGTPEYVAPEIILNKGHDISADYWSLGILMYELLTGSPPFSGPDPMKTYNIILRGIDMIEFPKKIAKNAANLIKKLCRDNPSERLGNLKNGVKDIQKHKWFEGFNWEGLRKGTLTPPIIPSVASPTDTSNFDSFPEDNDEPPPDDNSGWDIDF", "details": "at 0.1 µM", "units": {"inhibition": "%"}, "values": [{"molecule": "NC(=O)Cc1ccccc1Oc1nccc(-c2c(-c3ccc(F)cc3)ncn2C2CCNCC2)n1", "inhibition": 1.82}, {"molecule": "C[C@@H](Oc1cc(-n2cnc3ccc(OC4CCN(C)CC4)cc32)sc1C(N)=O)c1ccccc1Cl", "inhibition": 3.98}, {"molecule": "NS(=O)(=O)c1ccc(N/N=C2\\C(=O)Nc3ccc(-c4cnco4)cc32)cc1", "inhibition": 2.42}, {"molecule": "NS(=O)(=O)c1ccc(Nc2cc(-c3ccc(O)c(F)c3)n[nH]2)cc1", "inhibition": -1.74}, {"molecule": "CCS(=O)(=O)c1ccc(OC)c(Nc2ncc(-c3ccccc3Cl)o2)c1", "inhibition": 1.27}, {"molecule": "COc1cc(Nc2ncc3c(C)nc(-c4cccc(C(F)(F)F)c4)n3n2)cc(OC)c1OC", "inhibition": 0.96}, {"molecule": "Cc1ccc(C(=O)NC2CCC2)cc1-c1ccc(C(=O)NCC2CC2)cc1", "inhibition": 3.87}, {"molecule": "C[C@@H](Oc1cc(-n2cnc3ccc(OCC4CCN(C)CC4)cc32)sc1C(N)=O)c1ccccc1Cl", "inhibition": 3.88}, {"molecule": "Fc1ccc(-c2ncn(C3CCNCC3)c2-c2ccnc(Oc3ccc4c(c3)OCO4)n2)cc1", "inhibition": 2.62}, {"molecule": "CCS(=O)(=O)c1ccc(OC)c(Nc2ncc(-c3cccc(-c4ccccc4F)c3)o2)c1", "inhibition": 0.11}, {"molecule": "CN(c1ccc(NC(=O)Nc2c(Cl)cccc2Cl)cc1)c1ccnc(Nc2cccc(CS(C)(=O)=O)c2)n1", "inhibition": 3.11}, {"molecule": "O=C(NCC1CC1)c1ccc(-c2cccc(C(=O)NC3CC3)c2)cc1", "inhibition": 3.32}, {"molecule": "COc1ccc2cc(-c3c(-c4ccncc4)nc(-c4ccc(S(C)(=O)=O)cc4C)n3C)ccc2c1", "inhibition": 5.14}, {"molecule": "NC(=O)c1ccc(Oc2nccc(-c3c(-c4ccc(F)cc4)ncn3C3CCNCC3)n2)cc1", "inhibition": 4.67}, {"molecule": "Nc1nccc(-c2c(-c3ccc(F)cc3)ncn2C2CCC(O)CC2)n1", "note": "(stereo not drawn)", "inhibition": -1.29}, {"molecule": "COc1cc2ncn(-c3cc(OCCc4ccccc4)c(C(N)=O)s3)c2cc1OC", "inhibition": 2.33}, {"molecule": "Cc1ccc(NC(=O)c2ccoc2)cc1-c1ccc(C(=O)NCC2CC2)cc1", "inhibition": 0.89}, {"molecule": "COc1cc(Nc2ncc(-c3ccccc3)o2)cc(OC)c1OC", "inhibition": 1.84}, {"molecule": "O=C(Nc1n[nH]c2nc(-c3ccc(O)cc3)c(Br)cc12)C1CC1", "inhibition": 3.5}, {"molecule": "CCc1nccc2c1nc(-c1nonc1N)n2CC", "inhibition": 0.88}, {"molecule": "COc1ccc(C2=C(N3CCc4ccccc43)C(=O)NC2=O)cc1", "inhibition": 1.67}, {"molecule": "COc1ccc(-c2ccc3c(NC(=O)C4CC4)n[nH]c3n2)cc1", "inhibition": 1.26}, {"molecule": "COc1cc2ncn(-c3cc(OCc4ccccc4C(F)(F)F)c(C(C)=O)s3)c2cc1OC", "inhibition": 1.35}, {"molecule": "Fc1ccc(-c2ncn(C3CCNCC3)c2-c2ccnc(Oc3ccc(Oc4ccccc4)cc3)n2)cc1", "inhibition": 4.81}, {"molecule": "COc1cc2ncn(-c3cc(OCc4cccs4)c(C(N)=O)s3)c2cc1OC", "inhibition": 3.61}, {"molecule": "O=C(Nc1ccc(Oc2ccc3[nH]c(NC(=O)c4ccccc4)nc3c2)cc1)Nc1cc(C(F)(F)F)ccc1F", "inhibition": 2.01}, {"molecule": "Fc1ccc(-c2nc3n(c2-c2ccncc2)CCS3)cc1", "inhibition": 3.66}, {"molecule": "Fc1ccc(-c2ncn(C3CCNCC3)c2-c2ccnc(Oc3ccc(F)c(F)c3)n2)cc1", "inhibition": 2.42}, {"molecule": "COc1cccc(/C=N/Nc2ncnc3c2cnn3-c2cccc(OC)c2)c1", "inhibition": 3.82}, {"molecule": "C/C(Nc1ccc(S(N)(=O)=O)cc1)=C1/C(=O)Nc2ccccc21", "inhibition": 0.96}, {"molecule": "NS(=O)(=O)c1ccc(N/N=C2\\C(=O)Nc3ccc(C(=O)NCCCn4ccnc4)cc32)cc1", "inhibition": 4.15}, {"molecule": "CN(C)CCOc1ccc(-c2cc(-c3ccc4c(c3)CCC4=NO)c(-c3ccncc3)o2)cc1", "inhibition": -1.48}, {"molecule": "COc1ccc2cc(-c3c(-c4ccncc4)nc(-c4ccc([S+](C)[O-])cc4C)n3C)ccc2c1", "note": "(stereo not drawn)", "inhibition": 0.69}, {"molecule": "FC(F)(F)c1cccc(Nc2nccc(-c3cnn4nc(-c5ccccc5)ccc34)n2)c1", "inhibition": 1.17}]}, {"target": "T1, cGMP-dependent protein kinase 1 (Homo sapiens)", "details": "at 1 µM", "units": {"inhibition": "%"}, "values": [{"molecule": "NC(=O)Cc1ccccc1Oc1nccc(-c2c(-c3ccc(F)cc3)ncn2C2CCNCC2)n1", "inhibition": 3.89}, {"molecule": "C[C@@H](Oc1cc(-n2cnc3ccc(OC4CCN(C)CC4)cc32)sc1C(N)=O)c1ccccc1Cl", "inhibition": 4.08}, {"molecule": "NS(=O)(=O)c1ccc(N/N=C2\\C(=O)Nc3ccc(-c4cnco4)cc32)cc1", "inhibition": 4.22}, {"molecule": "NS(=O)(=O)c1ccc(Nc2cc(-c3ccc(O)c(F)c3)n[nH]2)cc1", "inhibition": -1}, {"molecule": "CCS(=O)(=O)c1ccc(OC)c(Nc2ncc(-c3ccccc3Cl)o2)c1", "inhibition": 3.79}, {"molecule": "COc1cc(Nc2ncc3c(C)nc(-c4cccc(C(F)(F)F)c4)n3n2)cc(OC)c1OC", "inhibition": 5.81}, {"molecule": "Cc1ccc(C(=O)NC2CCC2)cc1-c1ccc(C(=O)NCC2CC2)cc1", "inhibition": 3.84}, {"molecule": "C[C@@H](Oc1cc(-n2cnc3ccc(OCC4CCN(C)CC4)cc32)sc1C(N)=O)c1ccccc1Cl", "inhibition": 7.13}, {"molecule": "Fc1ccc(-c2ncn(C3CCNCC3)c2-c2ccnc(Oc3ccc4c(c3)OCO4)n2)cc1", "inhibition": 2.47}, {"molecule": "CCS(=O)(=O)c1ccc(OC)c(Nc2ncc(-c3cccc(-c4ccccc4F)c3)o2)c1", "inhibition": 3.03}, {"molecule": "CN(c1ccc(NC(=O)Nc2c(Cl)cccc2Cl)cc1)c1ccnc(Nc2cccc(CS(C)(=O)=O)c2)n1", "inhibition": 3.77}, {"molecule": "O=C(NCC1CC1)c1ccc(-c2cccc(C(=O)NC3CC3)c2)cc1", "inhibition": 1.97}, {"molecule": "COc1ccc2cc(-c3c(-c4ccncc4)nc(-c4ccc(S(C)(=O)=O)cc4C)n3C)ccc2c1", "inhibition": 8.86}, {"molecule": "NC(=O)c1ccc(Oc2nccc(-c3c(-c4ccc(F)cc4)ncn3C3CCNCC3)n2)cc1", "inhibition": 6.78}, {"molecule": "Nc1nccc(-c2c(-c3ccc(F)cc3)ncn2C2CCC(O)CC2)n1", "note": "(stereo not drawn)", "inhibition": 0.27}, {"molecule": "COc1cc2ncn(-c3cc(OCCc4ccccc4)c(C(N)=O)s3)c2cc1OC", "inhibition": 4.13}, {"molecule": "Cc1ccc(NC(=O)c2ccoc2)cc1-c1ccc(C(=O)NCC2CC2)cc1", "inhibition": 1.09}, {"molecule": "COc1cc(Nc2ncc(-c3ccccc3)o2)cc(OC)c1OC", "inhibition": 1.3}, {"molecule": "O=C(Nc1n[nH]c2nc(-c3ccc(O)cc3)c(Br)cc12)C1CC1", "inhibition": 6.22}, {"molecule": "CCc1nccc2c1nc(-c1nonc1N)n2CC", "inhibition": 7.44}, {"molecule": "COc1ccc(C2=C(N3CCc4ccccc43)C(=O)NC2=O)cc1", "inhibition": 6.23}, {"molecule": "COc1ccc(-c2ccc3c(NC(=O)C4CC4)n[nH]c3n2)cc1", "inhibition": 1.97}, {"molecule": "COc1cc2ncn(-c3cc(OCc4ccccc4C(F)(F)F)c(C(C)=O)s3)c2cc1OC", "inhibition": 0.72}, {"molecule": "Fc1ccc(-c2ncn(C3CCNCC3)c2-c2ccnc(Oc3ccc(Oc4ccccc4)cc3)n2)cc1", "inhibition": 7.25}, {"molecule": "COc1cc2ncn(-c3cc(OCc4cccs4)c(C(N)=O)s3)c2cc1OC", "inhibition": 7.44}, {"molecule": "O=C(Nc1ccc(Oc2ccc3[nH]c(NC(=O)c4ccccc4)nc3c2)cc1)Nc1cc(C(F)(F)F)ccc1F", "inhibition": 3.65}, {"molecule": "Fc1ccc(-c2nc3n(c2-c2ccncc2)CCS3)cc1", "inhibition": 4.28}, {"molecule": "Fc1ccc(-c2ncn(C3CCNCC3)c2-c2ccnc(Oc3ccc(F)c(F)c3)n2)cc1", "inhibition": 0.89}, {"molecule": "COc1cccc(/C=N/Nc2ncnc3c2cnn3-c2cccc(OC)c2)c1", "inhibition": 4.05}, {"molecule": "C/C(Nc1ccc(S(N)(=O)=O)cc1)=C1/C(=O)Nc2ccccc21", "inhibition": 3.66}, {"molecule": "NS(=O)(=O)c1ccc(N/N=C2\\C(=O)Nc3ccc(C(=O)NCCCn4ccnc4)cc32)cc1", "inhibition": 18.9}, {"molecule": "CN(C)CCOc1ccc(-c2cc(-c3ccc4c(c3)CCC4=NO)c(-c3ccncc3)o2)cc1", "inhibition": 3.68}, {"molecule": "COc1ccc2cc(-c3c(-c4ccncc4)nc(-c4ccc([S+](C)[O-])cc4C)n3C)ccc2c1", "note": "(stereo not drawn)", "inhibition": 0.56}, {"molecule": "FC(F)(F)c1cccc(Nc2nccc(-c3cnn4nc(-c5ccccc5)ccc34)n2)c1", "inhibition": -0.32}]}]}
